Screen size: about 350,000 compounds; about 450 (0.13%) were called active. The rule behind the calls is not given here. Not all results are given here. Potency and affinity values are given separately.
Assay: inhibitors of VEEV TC-83 cytopathic effect, confirmation, Vero cells (AID 588727)
Details: VEEV TC-83 cytopathic effect inhibition, at 20 µM
[1] = stronger effect = higher value unless noted
[2] = measured here: 10K pilot screen inhibition, stronger effect = higher value

Q: With `CCCOC1(NC(=O)c2ccccc2)C(C)=CC(=O)C=C1C` as the compound, how does the inhibition [1] read?
A: inactive

Q: Which inhibition [1] does the source give for `CC1CC(C)CN(S(=O)(=O)c2ccc(C(=O)N3CCN(c4ccccc4)CC3)cc2)C1` (configuration not stated) here?
A: 1.42% (inactive)

Q: With `CCOc1ccc(NS(=O)(=O)c2ccc(C(=O)N(C)CC(=O)Nc3ccc(OC)cc3)cc2)cc1` as the compound, how does the inhibition [1] read?
A: 4.36% (inactive)

Q: With `Cc1ccc(-n2c(SCC(=O)O)nc3sc4c(c3c2=O)CC(C)(C)SC4)cc1` as the compound, how does the inhibition [1] read?
A: 0.39% (inactive)

Q: Which inhibition [1] does the source give for `CCN1C(=O)/C(=C/c2cn(-c3ccccc3)nc2-c2cccnc2)SC1=S` here?
A: 0.65% (inactive)

Q: For `COc1ccc(OCC(=O)Nc2nc3c(s2)CCCC3)cc1`, which inhibition [1] is on record?
A: 5.92% (inactive)

Q: Which inhibition [1] does the source give for `O=C(COc1ccccc1)Nc1nc2c(s1)CCCC2` here?
A: 3.03% (inactive)

Q: For `CC1CCc2nc(NC(=O)Cc3cccs3)sc2C1` (configuration not stated), which inhibition [1] is on record?
A: 4.77% (inactive)

Q: With `O=C(CCCc1cccs1)Nc1nc2c(s1)CCCC2` as the compound, how does the inhibition [1] read?
A: 5.78% (inactive)

Q: For `CCOC1CCCC(n2cnc3c(=S)nc[nH]c32)O1` (configuration not stated), which inhibition [1] is on record?
A: 2.72% (inactive)

Q: Which inhibition [1] does the source give for `CCCC(=O)Nc1ccc(NC(=O)c2cccc(OC)c2)cn1` here?
A: 0.41% (inactive)

Q: For `COc1ccccc1CCC(=O)OCC(=O)NC1CC1`, which inhibition [1] is on record?
A: 2.29% (inactive)

Q: With `CC1=NOC2(C1)N(C)c1ccccc1C2(C)C` (configuration not stated) as the compound, how does the inhibition [1] read?
A: 0.08% (inactive)

Q: For `CCN(CC)S(=O)(=O)c1ccc(C2=NOC3(C2)N(C)c2ccccc2C3(C)C)cc1` (configuration not stated), which inhibition [1] is on record?
A: 8.77% (inactive)

Q: With `CCn1c(SCC(=O)OC)nnc1-c1ccncc1` as the compound, how does the inhibition [1] read?
A: 0.14% (inactive)

Q: For `COc1cccc(CC(=O)OCC(=O)NC(C)c2ccc(F)cc2)c1` (configuration not stated), which inhibition [1] is on record?
A: 4.67% (inactive)

Q: Which inhibition [1] does the source give for `Cc1cc(-c2nnc(SCCC(=O)Nc3ccccc3)o2)no1` here?
A: 0.79% (inactive)

Q: For `O=C(CSc1nnnn1C1CC1)Nc1ccc(S(=O)(=O)N2CCOCC2)cc1`, which inhibition [1] is on record?
A: 1.19% (inactive)

Q: For `CN(C)c1ccc(/C=C/c2c([N+](=O)[O-])c(=O)n(C)c(=O)n2C)cc1`, which inhibition [1] is on record?
A: 0.74% (inactive)

Q: With `COc1ccc(/C=C/c2c([N+](=O)[O-])c(=O)n(C)c(=O)n2C)cc1` as the compound, how does the inhibition [1] read?
A: 0.41% (inactive)

Q: Which inhibition [1] does the source give for `Cc1ccc(S(=O)(=O)Nc2cccc(C(=O)N3CCOCC3)c2)cc1` here?
A: inactive

Q: Which inhibition (stronger effect = higher value) does the source give for `Cc1cc(C)cc(NC(=O)CSc2nc3ccccc3nc2N2CCCCC2)c1` here?
A: 3.44% (inactive)

Q: What about the inhibition [2] of the same compound?
A: 1.42%

Q: Which inhibition (stronger effect = higher value) does the source give for `Cc1cc(C)cc(NC(=O)CSc2nc3ccccc3nc2N2CCCC2)c1` here?
A: 4.9% (inactive)

Q: What about the inhibition [2] of the same compound?
A: 0.985%

Q: With `CCc1ccc(C(C(=O)NC2CCCC2)N(C(=O)c2csnn2)C2CC2)cc1` (configuration not stated) as the compound, how does the inhibition [1] read?
A: 0.43% (inactive)

Q: With `CCN(CC)S(=O)(=O)c1ccc(OC)c(NS(=O)(=O)c2ccc(F)cc2)c1` as the compound, how does the inhibition [1] read?
A: inactive
